From PubChem BioAssay come the findings set out here.

Each structure is given as a SMILES string.

This test has as its system Wnt5a (protein binding on small-molecule microarray). The experiment in a line: small molecules binding Wnt5a protein – biophysical, small-molecule microarray, 635/667 nm fluorescence, primary screen (AID 1142).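 Also: fluorescence read at 667 nm with signal to noise per printed feature.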 Conditions: 635 nm fluorescence, higher = more signal.
Compound `CC(=O)OC[C@H]1O[C@@H](ON=C[C@@H](C)[C@H](OCc2ccccc2)C(C)C)[C@H](OC(C)=O)[C@@H](OC(C)=O)[C@@H]1OC(C)=O` displayed a composite z-score of 0.235.
Compound `CN1C(=O)C2C=CC(C(O)C(c3ccccc3)c3ccccc3)N(NC(=O)OC(C)(C)C)C2C1=O` (stereo unspecified) gave a composite z-score of 0.843.
As for `COC(=O)C1=C(C)N(Cc2ccccc2)[C@]23O[C@](C(=O)OC)(C(=O)N2[C@@H]1c1ccccc1)[C@H]1CCOC(=O)[C@H]13`, the figure is 0.313.
As for `C=C(CCCC)C(=O)CC[C@@H](OC(C)=O)c1cccc(OCCO)c1`, the figure is 0.0837; as for `CO[C@@H]1COC(=O)CC=C[C@@H](C)[C@@H]2C=C[C@@H](O)[C@@H](COC(=O)CC=C[C@H]1C)O2`, -0.141.
Then `COC(=O)[C@@]1(Cc2ccccc2)[C@H]2c3cc(C(=O)N4CCCC4)n(Cc4ccccn4)c3C[C@H]2CN1C(=O)c1ccccc1`, with 1.25; and `CCOC(=O)NN=C1C[C@@H](O)[C@@H](O)[C@@H]2[C@@H]3C(=O)N(C(C)(C)C)C(=O)[C@@H]3CC[C@@H]12`, with -0.263; and `C=CCN1C(=O)[C@]2(O[C@H](CCn3cc(CCO)nn3)[C@@H]([Si](C)(C)c3ccc(OC)cc3)[C@@H]2C)c2cc(N3CCOC3=O)ccc21`, with -0.246.
Take `CCOc1ccc(N2C(=O)/C(=C/C=C/c3ccccc3OC)S(=O)(=O)C2c2cccc([N+](=O)[O-])c2)cc1` (stereo unspecified): the composite z-score was -0.0676.
`O[C@@H](Cc1ccccc1)[C@H]1C2C=CCCC(c3ccccc3)=C2CN1Cc1cccc(Cl)c1` (stereo partly specified) showed a composite z-score of 0.0825.
Then `CO[C@H]1O[C@H](CO)[C@@H](OC(=O)Nc2ccc(C#N)cc2)[C@H](OC(=O)c2cc3ccccc3[nH]2)[C@H]1OC(=O)c1cc2ccccc2[nH]1`, with 0.436; and `Cc1ccc(S(=O)(=O)N[C@@H]2COC(=O)[C@H](C)COC(=O)CC=C[C@H]2C)cc1`, with 0.0114.
In turn, `C=CC[C@@H]1C=C[C@H](ON=C2c3cc(OC)ccc3O[C@H](c3cccc(OC)c3)[C@H]2O)[C@@H](CO)O1` had a composite z-score of -0.0596.
Turning to `C=CCC(OC(C)=O)[C@@H]1[C@@H](N(Cc2cc3ccccc3o2)C(=O)Cc2ccc(F)cc2)c2cc(OCCCO)ccc2N1C(=O)Cc1ccc(OC)cc1` (stereo partly specified), the composite z-score was -0.368.
`CCOC(=O)[C@H](CC(C)C)NC(=O)CCC1CC(OC(=O)NCCc2ccc(F)cc2)CC2(CCCC(COC(=O)NCc3ccccc3)O2)O1` (stereo partly specified) returned a composite z-score of 0.371.
Then `O=C1[C@H]2[C@H]3[C@H](O)[C@H](O)CC(=NOC[C@@H](O)COCc4ccco4)[C@H]3CC[C@H]2C(=O)N1Cc1ccc2c(c1)OCO2`, with 0.138; and `CC(CCC(=O)OC[C@H]1O[C@H](C#Cc2ccccc2)C=C[C@@H]1Oc1ccc(C)cc1)=NOC[C@@H](O)[C@H]1O[C@@H]2OC(C)(C)O[C@@H]2[C@H]1O`, with -0.598; and `CC(C)(C)N1CC=CC23O[C@@H]4C=CCCOC(=O)C4[C@H]2C(=O)N(CCCCCO)[C@@H]3C1=O` (stereo partly specified), with 0.37.
The compound `CCc1cc2c(nc1CC)CCN(CCC(C)=NO[C@@H](C)c1cc(-c3c(C)cc(C)cc3C)no1)C2` displayed a composite z-score of -0.0627.
Compound `CC(C)CON=C1C[C@@H](O)[C@@H](O)[C@@H]2[C@@H]3C(=O)N(Cc4ccccc4)C(=O)[C@@H]3CC[C@@H]12` came in with a composite z-score of 0.0819.
For `COCCCNC(=O)[C@@]1(C)c2ccccc2C(=O)N(Cc2ccc(OC(F)(F)F)cc2)[C@H]1c1ccc(CO)cc1`, the composite z-score was -0.0685.
The compound `O=C1C2=CC[C@H]3C(=O)N(Cc4ccc5c(c4)OCO5)C(=O)[C@H]3[C@H]2[C@H](O)[C@@H]2O[C@H]12` displayed a composite z-score of -0.0194.
As for `COc1ccc(O[C@H]2C=C[C@@H](c3ccccc3)O[C@@H]2COC(=O)CCC(C)=NOC(C)CN2CCCCc3nc(C)c(C)cc32)cc1` (stereo partly specified), the figure is -0.133.
Then `CC(CCN1CCCCc2nc(C)c(C)cc21)=NOC(C)CN1CCCCc2nc(C)c(C)cc21` (stereo unspecified), with 0.183; and `O=C1[C@H]2[C@H]3[C@H](O)[C@H](O)CC(=NOCc4ccccc4)[C@@H]3CC[C@H]2C(=O)N1C1CCCCC1`, with 0.0062.
Then `COc1ccc([Si](C)(C)[C@@H]2[C@@H](CCO)O[C@]3(C(=O)N(Cc4ccc(NC(C)=O)cc4)c4ccccc43)[C@H]2C)cc1`, with 0.913; and `Cc1cc2c(c(=O)o1)[C@H](O)[C@H]1O[C@H]1C2=O`, with -0.218; and `O=C1[C@H]2[C@H]3[C@H](O)[C@H](O)CC(=NOC[C@@H](O)COCc4ccco4)[C@H]3CC[C@H]2C(=O)N1C1CCCCC1`, with 0.257.
`[N-]=[N+]=Nc1ccccc1C[C@@]1(C(N)=O)N=C(c2ccc(OCCCO)cc2)O[C@@H]1c1ccccc1` displayed a composite z-score of 0.0445.
Then `CCOC(=O)NN=C1C[C@@H](O)[C@@H](O)[C@@H]2[C@@H]3C(=O)N(CC)C(=O)[C@@H]3CC[C@@H]12`, with -0.0087.
As for `CC(C)NC(=O)[C@@]1(c2ccc([N+](=O)[O-])cc2)CC(=O)N(CC23CC4CC(CC(C4)C2)C3)[C@@H]1c1ccc(CO)cc1I`, the figure is 0.492; as for `COC(=O)C1(C)C=C2C(=C(c3ccccc3)C(=O)C2C)CN1` (stereo unspecified), 0.0106.
Then `O=C1[C@H]2[C@H]3[C@H](O)[C@H](O)CC(=NO[C@@H]4O[C@H](CO)[C@@H](O)[C@H](O)[C@H]4O)[C@@H]3CC[C@H]2C(=O)N1Cc1ccccc1`, with -0.0389.
The compound `CCOC(=O)CCN1C(=O)[C@H]2[C@H]3[C@H](O)C=CC(=O)[C@@H]3CC[C@H]2C1=O` registered a composite z-score of -0.244.
The compound `Cc1cc2c(nc1C)CCCN2CC(C)ON=C1[C@H]2CCn3c(=O)n(-c4ccccc4)c(=O)n3[C@H]2[C@H](O)[C@@H]2O[C@H]12` (stereo partly specified) gave a composite z-score of 0.337.
Consider `CCCCc1nc2c(c3c1C[C@H](C)OC3)CN(CCC(C)C)CC2`, for which the composite z-score stood at 0.122.
